In the supplement of paper PMC8540655:
A number with no mark means an inactive call.

Tested on: Aedes aegypti larvae
Assay: larval motility relative to same well at 0 h (fraction); higher = more motile (less active compound), active = 0.4 or less
Settings: 10 µM; 2 h
How it was run: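 Each 96-well plate held about 10 Aedes aegypti larvae per well in 100 µL, along with solvent and larvicide control wells. Compounds were present at 10 µM with 1% v/v DMSO, and INVAPP recorded 200-frame movies at 100 ms intervals at 0, 2 and 24 h. Relative motility divides each well's score by its baseline score from the first recording, with the median taken across independent larval batches, of which there were three.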

Structure (SMILES)	larval motility
O=[N+]([O-])c1ccc2c(CCc3c[nH]c4ccccc34)c[nH]c2c1	1.12
CC(C)(C)c1ccc(C(Cn2cccc(C(F)(F)F)c2=O)NC2Cc3ccccc3C2)cc1 (stereo not given)	0.686
Nc1nc(O)c2ncn(COC(CO)CO)c2n1	1.05
COc1cc(NCc2ccc3nc(N)nc(N)c3c2C)cc(OC)c1OC	0.5
Cc1cc(CCCOc2c(C)cc(-c3noc(C(F)(F)F)n3)cc2C)on1	1.46
Cc1cc(CCOc2c(C)cc(-c3nnn(C)n3)cc2C)on1	0.857
COc1ccc(C2CNC(=O)C2)cc1OC1CCCC1 (stereo not given)	0.834
O=C(N[C@H](Cc1cccc2ccccc12)C(=O)NCCc1c[nH]cn1)C1Cc2ccccc2C1	0.819
Cc1nc(Nc2ccc(F)cc2)nc(N2CCc3ccccc3C2C)c1C (stereo not given)	0.774
C[C@H](c1cccc2ccccc12)N(C)Cc1ccccc1	1.02
COc1cc(NC(=O)CN2C(=O)NC(c3ccccc3)(c3ccccc3)C2=O)cc(OC)c1	0.866
NC(=O)c1cnc2ccc(S(=O)(=O)c3ccccc3)cc2c1Nc1ccc(O)cc1	1.25
CCN(CC)S(=O)(=O)c1ccc(Cl)c(C(=O)Nc2sc3c(c2C#N)CCCC3)c1	1.52
NNC(=O)c1ccncc1	0.924
Cc1ccccc1NC(=O)Nc1cccc([N+](=O)[O-])c1	1.19
